Among the data in ChEMBL document CHEMBL1961873, “Compounds: GSK PKIS; Assays: Nanosyn kinase panel” (2012) are inhibition values, retold here.

Assay [1] has as its target Death-associated protein kinase 1 (Homo sapiens) (UniProt P53355). The note with it: at 1 µM.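 Further: each value is a mean inhibition figure.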
The target of assay [2] is T1, Serine/threonine-protein kinase DCLK2 (Homo sapiens) (UniProt Q8N568).
T1 sequence (whole entry): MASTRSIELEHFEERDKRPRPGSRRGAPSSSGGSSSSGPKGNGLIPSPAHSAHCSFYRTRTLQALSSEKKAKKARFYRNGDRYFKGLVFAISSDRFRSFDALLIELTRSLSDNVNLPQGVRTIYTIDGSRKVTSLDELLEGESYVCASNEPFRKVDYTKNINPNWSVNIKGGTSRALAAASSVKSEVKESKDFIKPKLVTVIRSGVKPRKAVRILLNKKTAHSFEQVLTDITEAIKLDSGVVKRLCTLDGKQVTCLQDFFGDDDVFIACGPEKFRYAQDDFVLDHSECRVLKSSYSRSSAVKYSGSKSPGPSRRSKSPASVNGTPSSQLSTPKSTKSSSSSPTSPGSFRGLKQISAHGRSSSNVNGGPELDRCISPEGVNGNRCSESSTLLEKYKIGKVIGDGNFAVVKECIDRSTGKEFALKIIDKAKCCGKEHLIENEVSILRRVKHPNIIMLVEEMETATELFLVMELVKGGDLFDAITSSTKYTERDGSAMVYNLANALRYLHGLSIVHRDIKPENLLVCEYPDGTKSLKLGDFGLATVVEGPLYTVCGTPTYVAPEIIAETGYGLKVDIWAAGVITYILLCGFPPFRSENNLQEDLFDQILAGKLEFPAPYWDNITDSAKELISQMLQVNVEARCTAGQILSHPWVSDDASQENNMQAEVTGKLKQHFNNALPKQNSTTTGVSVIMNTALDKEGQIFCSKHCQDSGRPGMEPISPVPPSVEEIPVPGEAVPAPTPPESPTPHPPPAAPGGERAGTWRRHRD
The note with it: at 0.1 µM.

Assay [3] addresses T1, Serine/threonine-protein kinase DCLK2 (Homo sapiens). The note with it: at 1 µM.
In assay [4] the target is MAP kinase-activated protein kinase 2 (Homo sapiens) (UniProt P49137). Conditions: at 0.1 µM.
For assay [5] the target is unchanged. Conditions: at 1 µM.
Assay [6] has as its target MAP kinase-activated protein kinase 3 (Homo sapiens) (UniProt Q16644). Conditions: at 0.1 µM.
The target is the same in assay [7]. Conditions: at 1 µM.
Assay [8] addresses Serine/threonine-protein kinase MARK1 (Homo sapiens) (UniProt Q9P0L2). Conditions: at 0.1 µM.
Assay [9] has the same target. Conditions: at 1 µM.
Assay [10] concerns the target MAP/microtubule affinity-regulating kinase 3 (Homo sapiens) (UniProt P27448). Conditions: at 0.1 µM.
Assay [11] has the same target. Conditions: at 1 µM.
Assay [12] concerns the target T2, MAP/microtubule affinity-regulating kinase 4 (Homo sapiens) (UniProt Q96L34).
T2 sequence (whole entry): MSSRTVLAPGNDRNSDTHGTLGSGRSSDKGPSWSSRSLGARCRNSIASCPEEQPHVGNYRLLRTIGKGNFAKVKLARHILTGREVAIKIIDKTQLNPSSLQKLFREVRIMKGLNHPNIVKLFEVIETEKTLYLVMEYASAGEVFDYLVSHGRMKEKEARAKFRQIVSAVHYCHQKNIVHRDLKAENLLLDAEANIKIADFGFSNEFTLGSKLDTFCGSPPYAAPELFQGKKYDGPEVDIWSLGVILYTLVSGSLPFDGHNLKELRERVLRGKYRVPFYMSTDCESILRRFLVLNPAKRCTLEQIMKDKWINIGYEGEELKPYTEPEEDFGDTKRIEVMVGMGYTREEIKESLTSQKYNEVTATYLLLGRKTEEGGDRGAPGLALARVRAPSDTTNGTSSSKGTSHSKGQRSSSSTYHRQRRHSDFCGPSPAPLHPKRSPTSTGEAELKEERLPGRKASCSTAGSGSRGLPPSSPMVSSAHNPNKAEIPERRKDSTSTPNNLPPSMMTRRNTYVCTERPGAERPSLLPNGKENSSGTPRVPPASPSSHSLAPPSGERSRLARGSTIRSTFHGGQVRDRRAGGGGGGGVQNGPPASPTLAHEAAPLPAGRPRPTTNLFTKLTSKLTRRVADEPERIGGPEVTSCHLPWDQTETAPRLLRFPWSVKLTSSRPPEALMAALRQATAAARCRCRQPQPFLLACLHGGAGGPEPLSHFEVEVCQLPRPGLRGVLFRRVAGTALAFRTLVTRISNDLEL
The note with it: at 0.1 µM.

Assay [13] addresses T2, MAP/microtubule affinity-regulating kinase 4 (Homo sapiens). The note with it: at 1 µM.
The target in assay [14] is Maternal embryonic leucine zipper kinase (Homo sapiens) (UniProt Q14680). The note with it: at 0.1 µM.
For assay [15] the target is unchanged. The note with it: at 1 µM.
In assay [16] the target is MAP kinase-interacting serine/threonine-protein kinase 1 (Homo sapiens) (UniProt Q9BUB5). Conditions: at 0.1 µM.
Assay [17] has the same target. The note with it: at 1 µM.
Assay [18] deals with MAP kinase-interacting serine/threonine-protein kinase 2 (Homo sapiens) (UniProt Q9HBH9). Conditions: at 0.1 µM.
Assay [19] has the same target. Conditions: at 1 µM.
For assay [20], the target named is Serine/threonine-protein kinase MARK2 (Homo sapiens) (UniProt Q7KZI7). The note with it: at 0.1 µM.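 Further: mean percent inhibition of PAR-1Balpha kinase activity, reported from the GSK PKIS screen.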

Sequence of MAP kinase-activated protein kinase 2 (Homo sapiens) (P49137 whole entry, looked up): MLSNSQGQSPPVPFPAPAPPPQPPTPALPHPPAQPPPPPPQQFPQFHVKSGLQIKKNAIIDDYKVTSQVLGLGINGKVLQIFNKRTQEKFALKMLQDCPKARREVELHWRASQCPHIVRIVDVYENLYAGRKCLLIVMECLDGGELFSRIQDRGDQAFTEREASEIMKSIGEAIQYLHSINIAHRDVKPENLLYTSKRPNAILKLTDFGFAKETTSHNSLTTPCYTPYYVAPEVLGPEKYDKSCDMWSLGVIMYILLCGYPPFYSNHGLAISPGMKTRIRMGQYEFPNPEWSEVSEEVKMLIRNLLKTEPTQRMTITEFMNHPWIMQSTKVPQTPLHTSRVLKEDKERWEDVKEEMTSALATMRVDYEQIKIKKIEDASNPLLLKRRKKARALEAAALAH
Sequence of Maternal embryonic leucine zipper kinase (Homo sapiens) (Q14680 whole entry, looked up): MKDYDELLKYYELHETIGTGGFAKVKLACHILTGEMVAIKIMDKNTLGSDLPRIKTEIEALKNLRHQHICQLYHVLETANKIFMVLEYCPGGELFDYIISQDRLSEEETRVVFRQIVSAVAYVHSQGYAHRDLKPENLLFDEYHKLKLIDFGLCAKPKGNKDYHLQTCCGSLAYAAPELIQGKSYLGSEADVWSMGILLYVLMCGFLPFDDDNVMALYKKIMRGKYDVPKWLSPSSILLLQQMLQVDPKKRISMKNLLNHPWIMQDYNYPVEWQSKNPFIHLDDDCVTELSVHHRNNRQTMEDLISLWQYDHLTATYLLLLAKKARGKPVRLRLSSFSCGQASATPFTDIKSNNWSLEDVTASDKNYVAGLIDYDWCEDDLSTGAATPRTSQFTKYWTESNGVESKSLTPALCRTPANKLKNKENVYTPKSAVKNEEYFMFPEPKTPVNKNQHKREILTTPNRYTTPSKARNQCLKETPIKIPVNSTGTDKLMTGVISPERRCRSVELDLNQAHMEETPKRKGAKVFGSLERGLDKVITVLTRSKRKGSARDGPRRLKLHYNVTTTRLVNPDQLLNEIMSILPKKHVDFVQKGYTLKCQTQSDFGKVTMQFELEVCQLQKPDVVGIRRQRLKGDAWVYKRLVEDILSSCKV
Sequence of MAP/microtubule affinity-regulating kinase 3 (Homo sapiens) (P27448 whole entry, looked up): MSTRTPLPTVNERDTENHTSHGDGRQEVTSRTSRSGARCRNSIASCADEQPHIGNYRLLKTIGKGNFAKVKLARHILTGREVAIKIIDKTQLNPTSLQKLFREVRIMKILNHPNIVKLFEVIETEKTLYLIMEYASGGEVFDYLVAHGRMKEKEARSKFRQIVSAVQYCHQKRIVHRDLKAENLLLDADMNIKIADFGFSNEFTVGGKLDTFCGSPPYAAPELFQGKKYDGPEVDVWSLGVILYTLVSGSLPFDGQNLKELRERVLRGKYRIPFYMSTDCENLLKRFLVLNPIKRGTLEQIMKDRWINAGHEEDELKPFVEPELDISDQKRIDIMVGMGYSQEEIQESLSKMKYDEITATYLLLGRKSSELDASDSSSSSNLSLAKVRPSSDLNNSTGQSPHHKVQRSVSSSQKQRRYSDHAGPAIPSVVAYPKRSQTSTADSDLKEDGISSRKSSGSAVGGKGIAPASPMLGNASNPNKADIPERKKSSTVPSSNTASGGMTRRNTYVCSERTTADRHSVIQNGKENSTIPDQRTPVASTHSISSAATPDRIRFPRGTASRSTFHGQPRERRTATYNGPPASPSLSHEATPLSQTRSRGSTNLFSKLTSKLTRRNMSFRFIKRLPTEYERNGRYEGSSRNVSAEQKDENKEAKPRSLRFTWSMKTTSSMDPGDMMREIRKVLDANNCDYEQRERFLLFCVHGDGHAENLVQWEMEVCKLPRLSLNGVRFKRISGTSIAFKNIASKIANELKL
Sequence of Death-associated protein kinase 1 (Homo sapiens) (P53355 whole entry, looked up): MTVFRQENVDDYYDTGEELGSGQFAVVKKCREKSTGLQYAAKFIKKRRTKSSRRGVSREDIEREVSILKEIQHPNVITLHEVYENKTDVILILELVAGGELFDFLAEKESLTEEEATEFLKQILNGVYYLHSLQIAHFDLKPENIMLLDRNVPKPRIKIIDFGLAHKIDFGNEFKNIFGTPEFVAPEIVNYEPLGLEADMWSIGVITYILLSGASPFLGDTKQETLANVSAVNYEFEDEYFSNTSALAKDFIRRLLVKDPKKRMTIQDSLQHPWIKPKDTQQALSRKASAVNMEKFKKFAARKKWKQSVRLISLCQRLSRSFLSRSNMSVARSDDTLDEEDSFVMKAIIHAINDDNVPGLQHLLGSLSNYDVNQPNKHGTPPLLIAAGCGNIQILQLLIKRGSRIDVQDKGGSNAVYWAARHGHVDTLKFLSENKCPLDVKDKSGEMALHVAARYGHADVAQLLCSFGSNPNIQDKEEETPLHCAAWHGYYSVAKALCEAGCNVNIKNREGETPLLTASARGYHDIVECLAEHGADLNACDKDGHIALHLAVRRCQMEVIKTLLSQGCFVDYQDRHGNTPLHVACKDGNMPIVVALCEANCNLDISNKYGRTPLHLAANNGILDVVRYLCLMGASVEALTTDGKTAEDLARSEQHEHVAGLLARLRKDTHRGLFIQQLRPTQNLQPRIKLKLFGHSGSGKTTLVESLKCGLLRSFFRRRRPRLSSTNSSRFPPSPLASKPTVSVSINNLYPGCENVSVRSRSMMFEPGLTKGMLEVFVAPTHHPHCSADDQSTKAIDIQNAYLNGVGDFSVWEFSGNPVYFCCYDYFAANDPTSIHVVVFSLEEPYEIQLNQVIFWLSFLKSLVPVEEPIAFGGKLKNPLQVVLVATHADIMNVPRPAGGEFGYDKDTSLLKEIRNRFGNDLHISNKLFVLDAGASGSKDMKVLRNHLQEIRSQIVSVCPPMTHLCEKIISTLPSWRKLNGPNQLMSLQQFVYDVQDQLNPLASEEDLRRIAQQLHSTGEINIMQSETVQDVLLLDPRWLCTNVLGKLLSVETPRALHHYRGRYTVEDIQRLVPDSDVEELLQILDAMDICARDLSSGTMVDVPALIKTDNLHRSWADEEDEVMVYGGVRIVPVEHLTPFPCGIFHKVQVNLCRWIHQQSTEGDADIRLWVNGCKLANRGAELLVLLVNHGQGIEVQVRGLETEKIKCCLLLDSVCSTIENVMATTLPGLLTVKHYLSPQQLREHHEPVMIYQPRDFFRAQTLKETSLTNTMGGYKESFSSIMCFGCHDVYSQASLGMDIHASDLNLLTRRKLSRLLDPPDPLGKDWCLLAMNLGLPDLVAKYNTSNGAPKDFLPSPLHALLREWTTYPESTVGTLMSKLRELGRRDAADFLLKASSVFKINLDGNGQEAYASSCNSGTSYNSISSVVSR
Sequence of Serine/threonine-protein kinase MARK1 (Homo sapiens) (Q9P0L2 whole entry, looked up): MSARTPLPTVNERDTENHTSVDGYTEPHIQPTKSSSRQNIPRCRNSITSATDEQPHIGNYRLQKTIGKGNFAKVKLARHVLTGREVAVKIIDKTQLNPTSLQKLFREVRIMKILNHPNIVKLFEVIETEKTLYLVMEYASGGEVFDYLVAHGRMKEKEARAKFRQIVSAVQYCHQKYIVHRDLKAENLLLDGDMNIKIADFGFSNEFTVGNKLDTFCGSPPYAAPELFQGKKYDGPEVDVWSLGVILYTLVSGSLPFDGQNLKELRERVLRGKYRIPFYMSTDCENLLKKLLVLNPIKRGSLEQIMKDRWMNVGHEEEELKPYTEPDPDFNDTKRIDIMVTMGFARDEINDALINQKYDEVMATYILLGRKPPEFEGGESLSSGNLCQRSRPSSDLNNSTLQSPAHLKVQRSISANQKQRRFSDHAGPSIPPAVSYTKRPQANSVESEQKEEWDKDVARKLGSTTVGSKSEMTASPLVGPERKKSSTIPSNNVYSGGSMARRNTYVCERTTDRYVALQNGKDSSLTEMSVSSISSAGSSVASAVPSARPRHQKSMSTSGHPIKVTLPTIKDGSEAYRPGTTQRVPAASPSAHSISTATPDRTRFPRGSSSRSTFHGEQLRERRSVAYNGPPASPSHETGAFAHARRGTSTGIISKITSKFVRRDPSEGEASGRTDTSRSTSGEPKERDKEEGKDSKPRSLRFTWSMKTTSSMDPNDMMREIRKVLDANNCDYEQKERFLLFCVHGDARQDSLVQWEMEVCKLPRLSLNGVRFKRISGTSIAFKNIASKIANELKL
Sequence of MAP kinase-interacting serine/threonine-protein kinase 2 (Homo sapiens) (Q9HBH9 whole entry, looked up): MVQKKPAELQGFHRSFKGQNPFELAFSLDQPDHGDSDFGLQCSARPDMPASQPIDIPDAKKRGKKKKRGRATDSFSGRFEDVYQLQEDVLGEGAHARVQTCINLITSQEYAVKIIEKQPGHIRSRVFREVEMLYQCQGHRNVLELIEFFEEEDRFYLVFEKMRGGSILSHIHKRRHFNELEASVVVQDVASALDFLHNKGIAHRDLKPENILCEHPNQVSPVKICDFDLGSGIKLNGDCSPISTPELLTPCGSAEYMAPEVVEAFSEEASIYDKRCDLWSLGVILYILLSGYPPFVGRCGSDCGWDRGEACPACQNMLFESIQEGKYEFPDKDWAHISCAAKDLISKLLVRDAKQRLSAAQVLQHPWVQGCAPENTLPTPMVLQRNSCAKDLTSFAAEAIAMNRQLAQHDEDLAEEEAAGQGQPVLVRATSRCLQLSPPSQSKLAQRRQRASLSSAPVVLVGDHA
Sequence of MAP kinase-activated protein kinase 3 (Homo sapiens) (Q16644 whole entry, looked up): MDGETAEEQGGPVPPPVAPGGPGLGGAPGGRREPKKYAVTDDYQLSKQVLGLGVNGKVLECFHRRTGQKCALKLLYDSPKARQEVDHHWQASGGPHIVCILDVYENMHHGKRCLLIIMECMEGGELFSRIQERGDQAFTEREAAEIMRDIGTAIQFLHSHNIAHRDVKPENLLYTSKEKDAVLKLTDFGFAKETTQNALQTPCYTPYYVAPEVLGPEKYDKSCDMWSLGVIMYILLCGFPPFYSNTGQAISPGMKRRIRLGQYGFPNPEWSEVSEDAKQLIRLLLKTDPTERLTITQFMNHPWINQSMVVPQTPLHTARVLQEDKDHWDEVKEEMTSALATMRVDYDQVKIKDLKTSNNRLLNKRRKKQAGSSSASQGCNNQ

As usually defined, the inhibition is the drop in the measured response relative to a control, in per cent. Turning to `Nc1nc(-c2ccc(F)cc2)c(-c2ccc3ncccc3n2)s1`, the inhibition is 4.25% in [1]; 1.89% in [2]; 1.19% in assay [3]; 2.16% in [4]; 1.53% in assay [5]; 11.3% in assay [6]. For the same compound, the inhibition amounted to 24.6% in [7]; 4.82% in assay [8]; 7.14% in assay [9]; 3.4% in assay [10]; 3.12% in [11]; 2.07% in [12]. Moreover, the inhibition worked out at 2.43% in [13]; 4.85% in [14]; 22.3% in assay [15]; 4.39% in assay [16]; 8.56% in assay [17]; 1.91% in [18]. In addition, the inhibition in assay [19] was 5.26%; in [20], 0.92%.
On to `CC(=O)Nc1cccc(C#Cc2cncnc2Nc2ccc(OCc3cccc(F)c3)c(Cl)c2)c1`, for which the inhibition in assay [1] was -5.4%; in assay [2] it was 2.03%; in assay [3], -0.73%; in assay [4], -2.08%; in assay [5] it was -2.08%; in [6] it was -4.18%. Also, the inhibition was -2.89% in [7]; 1.42% in assay [8]; 0.83% in [9]; 3.81% in [10]; 4.64% in [11]; 0.9% in assay [12]. Moreover, the inhibition in [13] was determined as 0.69%; in assay [14], 1.32%; in assay [15], 1.11%; in assay [16], 2.02%; in assay [17] it was 15.4%; in assay [18], 1.16%. Besides, the inhibition was 6.2% in assay [19] and -0.32% in assay [20].
Turning to `COc1cccc(-c2c[nH]c3c(N/N=C/c4ccncc4)ncnc23)c1`, the inhibition in assay [1] was found to be 11.2%; in assay [2] it was 1.17%; in assay [3], 8.13%; in assay [4], 2.94%; in assay [5], 3.56%; in assay [6], 9.72%. The inhibition came to 11.1% in assay [7]; 2.74% in [8]; 8.15% in assay [9]; 6.06% in assay [10]; 11.8% in [11]; 1.97% in assay [12]. The inhibition in [13] was 7.5%; in [14], 0.82%; in assay [15], 4.88%; in assay [16], 15.4%; in [17], 57.1%; in assay [18], 11.8%. For the same compound, the inhibition came out at 51.1% in assay [19] and 0.99% in assay [20].
As to `Cc1cccc(Nc2ncc(-c3ccccc3)o2)c1`, the inhibition in [1] was 3.39%; in assay [2], -0.51%; in [3], 1.2%; in [4] it was 1.15%; in assay [5] it was 3.82%; in assay [6], 3.13%. Besides, the inhibition is 4.32% in assay [7]; 2.41% in assay [8]; 8.07% in assay [9]; 3.98% in assay [10]; 9.41% in [11]; 1.51% in [12]. For the same compound, the inhibition in assay [13] was 6.57%; in assay [14] it was 3.78%; in assay [15], 9.64%; in assay [16], 1.9%; in [17] it was 1.76%; in assay [18] it was 3.35%. For the same compound, the figures for the inhibition in assay [19] and in [20] were 8.3% and 2.22%, respectively.
On to `CCNC(=O)O[C@H]1CN[C@H](C#Cc2cc3ncnc(Nc4ccc(OCc5cccc(F)c5)c(Cl)c4)c3s2)C1`, for which the inhibition came to 3.45% in [1]; 1.18% in assay [2]; 2.85% in assay [3]; 1.55% in assay [4]; 1.53% in assay [5]; 2.87% in assay [6]. Besides, the inhibition in [7] was 2.32%; in assay [8], 1.89%; in assay [9], 2.65%; in assay [10] it was 2.76%; in assay [11] it was 2.72%; in assay [12] it was 0.88%. For the same compound, the inhibition stood at 1.97% in [13]; 4.18% in [14]; 4.99% in assay [15]; 2.75% in assay [16]; 4.73% in assay [17]; 0.73% in assay [18]. Moreover, the inhibition in assay [19] was 5.72%; in [20], -0.45%.
Take `CC(=O)NCc1cccc(C#Cc2cncnc2Nc2ccc(OCc3cccc(F)c3)c(Cl)c2)c1`: the inhibition in assay [1] is -8.59%; in [2] it was 1.43%; in [3], 6.49%; in assay [4] it was -2.58%; in assay [5], -3.05%; in assay [6], -4.92%. Also, the inhibition in assay [7] was -5.42%; in assay [8] it was 1.88%; in assay [9], 2.89%; in [10] it was 1.71%; in assay [11], 1.66%; in assay [12] it was 2.33%. Besides, the inhibition in assay [13] came to 3.13%; in assay [14], 0.79%; in assay [15], 2.93%; in assay [16] it was 3.79%; in [17], 32.1%; in assay [18] it was 2.64%. Further, the inhibition in [19] was 11.8%; in assay [20], 0.37%.
On to `Fc1cccc(COc2ccc(Nc3ncnc4sc(-c5ccco5)cc34)cc2Cl)c1`, for which the inhibition is 11.1% in assay [1]; -1.11% in [2]; 4.98% in assay [3]; 5.73% in [4]; 4.4% in assay [5]; 9.64% in [6]. In addition, the inhibition worked out at 11% in assay [7]; 2.72% in assay [8]; 5.69% in assay [9]; 3.1% in assay [10]; 4.54% in assay [11]; 2.34% in assay [12]. For the same compound, the inhibition in assay [13] is 3.94%; in assay [14] it was 5.07%; in [15], 1.45%; in assay [16], 1.99%; in assay [17] it was 10.1%; in assay [18] it was -0.22%. Besides, the values for the inhibition in assay [19] and in assay [20] were 15.1% and 1.08%, respectively.
